Common to all, as to test: log2 fold change, soluble protein after heating vs DMSO (PISA); higher = thermal stabilisation; K562 cells, 10 uM, 30 min; active = over 0.2 and 3.5 SD of the protein, either way, in both replicates (recomputed)
Compound in one assay: C#Cc1cccc(Nc2ncnc3cc(OCCOC)c(OCCOC)cc23)c1 [erlotinib]
An outline of the steps:
(§1)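 Aliquots of K562 cells (2×10^6 cells/mL) treated with 10 μM compound for 30 min were heated for 3 min over 48°C-58°C. After pooling and extraction in PBS with 0.5% NP-40 at 4°C, soluble protein from a 21,000xg, 90 min spin was quantified by TMTpro 16plex LC-MS/MS with channel sums equalised. Thermal stability is expressed against control samples, from duplicates, as a log2 fold change.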

Compound in assay [1]: C/C(=N\NC(=O)C1=CC(=CC=C1)S(=O)(=O)N2CCOCC2)/C3=C(C=CC(=C3)Cl)O
An outline of the steps: as §1

Compound in assay [2]: C1=CC(=C(C=C1Cl)C2=NC3=NC=CN=C3C(=N2)NC4=CC=NC=C4)F
An outline of the steps: as §1

Compound in assay [3]: C1=CC(=CC=C1C2=NC3=C(N2)C=C(C=C3)C(=O)N)OC4=CC=C(C=C4)Cl
An outline of the steps:
as §1

Compound in assay [4]: C1=CC2=C(C=CC(=C2)/C=C\3/C(=O)NC(=NCC4=CC=CS4)S3)N=C1
An outline of the steps:
as §1

Compound in assay [5]: C1=CC2=NC=CN=C2C=C1/C=C/3\C(=O)NC(=O)S3
An outline of the steps:
as §1

Compound in assay [6]: C1=CC=C(C=C1)C2=NC(=C(N2)C3=CC=NC=C3)C4=CC(=C(C=C4)Cl)O
An outline of the steps:
as §1

Compound in assay [7]: C1=CC=C2C(=C1)C3=NNC4=CC=CC(=C43)C2=O
An outline of the steps:
as §1

Compound in assay [8]: C1CCN(C1)C(=O)NC2=CC=CC(=C2)NC3=NC=C(C(=N3)NCCC4=CN=CN4)Br
An outline of the steps:
as §1

Compound in assay [9]: C1CN(CCC1(CC2=CC=C(C=C2)Cl)N)C3=NC=NC4=C3C=CN4
An outline of the steps: as §1

These results are taken from the supplement of paper PMC10849652.

Of roughly 7,900 targets only a part is listed; those with a hit were picked by preference. About 0.6% of all pairs of compound and target were hits. Unmarked numbers belong to inactive results.

Chain of UniProt Q7Z7G8 (Q7Z7G8 whole entry, looked up): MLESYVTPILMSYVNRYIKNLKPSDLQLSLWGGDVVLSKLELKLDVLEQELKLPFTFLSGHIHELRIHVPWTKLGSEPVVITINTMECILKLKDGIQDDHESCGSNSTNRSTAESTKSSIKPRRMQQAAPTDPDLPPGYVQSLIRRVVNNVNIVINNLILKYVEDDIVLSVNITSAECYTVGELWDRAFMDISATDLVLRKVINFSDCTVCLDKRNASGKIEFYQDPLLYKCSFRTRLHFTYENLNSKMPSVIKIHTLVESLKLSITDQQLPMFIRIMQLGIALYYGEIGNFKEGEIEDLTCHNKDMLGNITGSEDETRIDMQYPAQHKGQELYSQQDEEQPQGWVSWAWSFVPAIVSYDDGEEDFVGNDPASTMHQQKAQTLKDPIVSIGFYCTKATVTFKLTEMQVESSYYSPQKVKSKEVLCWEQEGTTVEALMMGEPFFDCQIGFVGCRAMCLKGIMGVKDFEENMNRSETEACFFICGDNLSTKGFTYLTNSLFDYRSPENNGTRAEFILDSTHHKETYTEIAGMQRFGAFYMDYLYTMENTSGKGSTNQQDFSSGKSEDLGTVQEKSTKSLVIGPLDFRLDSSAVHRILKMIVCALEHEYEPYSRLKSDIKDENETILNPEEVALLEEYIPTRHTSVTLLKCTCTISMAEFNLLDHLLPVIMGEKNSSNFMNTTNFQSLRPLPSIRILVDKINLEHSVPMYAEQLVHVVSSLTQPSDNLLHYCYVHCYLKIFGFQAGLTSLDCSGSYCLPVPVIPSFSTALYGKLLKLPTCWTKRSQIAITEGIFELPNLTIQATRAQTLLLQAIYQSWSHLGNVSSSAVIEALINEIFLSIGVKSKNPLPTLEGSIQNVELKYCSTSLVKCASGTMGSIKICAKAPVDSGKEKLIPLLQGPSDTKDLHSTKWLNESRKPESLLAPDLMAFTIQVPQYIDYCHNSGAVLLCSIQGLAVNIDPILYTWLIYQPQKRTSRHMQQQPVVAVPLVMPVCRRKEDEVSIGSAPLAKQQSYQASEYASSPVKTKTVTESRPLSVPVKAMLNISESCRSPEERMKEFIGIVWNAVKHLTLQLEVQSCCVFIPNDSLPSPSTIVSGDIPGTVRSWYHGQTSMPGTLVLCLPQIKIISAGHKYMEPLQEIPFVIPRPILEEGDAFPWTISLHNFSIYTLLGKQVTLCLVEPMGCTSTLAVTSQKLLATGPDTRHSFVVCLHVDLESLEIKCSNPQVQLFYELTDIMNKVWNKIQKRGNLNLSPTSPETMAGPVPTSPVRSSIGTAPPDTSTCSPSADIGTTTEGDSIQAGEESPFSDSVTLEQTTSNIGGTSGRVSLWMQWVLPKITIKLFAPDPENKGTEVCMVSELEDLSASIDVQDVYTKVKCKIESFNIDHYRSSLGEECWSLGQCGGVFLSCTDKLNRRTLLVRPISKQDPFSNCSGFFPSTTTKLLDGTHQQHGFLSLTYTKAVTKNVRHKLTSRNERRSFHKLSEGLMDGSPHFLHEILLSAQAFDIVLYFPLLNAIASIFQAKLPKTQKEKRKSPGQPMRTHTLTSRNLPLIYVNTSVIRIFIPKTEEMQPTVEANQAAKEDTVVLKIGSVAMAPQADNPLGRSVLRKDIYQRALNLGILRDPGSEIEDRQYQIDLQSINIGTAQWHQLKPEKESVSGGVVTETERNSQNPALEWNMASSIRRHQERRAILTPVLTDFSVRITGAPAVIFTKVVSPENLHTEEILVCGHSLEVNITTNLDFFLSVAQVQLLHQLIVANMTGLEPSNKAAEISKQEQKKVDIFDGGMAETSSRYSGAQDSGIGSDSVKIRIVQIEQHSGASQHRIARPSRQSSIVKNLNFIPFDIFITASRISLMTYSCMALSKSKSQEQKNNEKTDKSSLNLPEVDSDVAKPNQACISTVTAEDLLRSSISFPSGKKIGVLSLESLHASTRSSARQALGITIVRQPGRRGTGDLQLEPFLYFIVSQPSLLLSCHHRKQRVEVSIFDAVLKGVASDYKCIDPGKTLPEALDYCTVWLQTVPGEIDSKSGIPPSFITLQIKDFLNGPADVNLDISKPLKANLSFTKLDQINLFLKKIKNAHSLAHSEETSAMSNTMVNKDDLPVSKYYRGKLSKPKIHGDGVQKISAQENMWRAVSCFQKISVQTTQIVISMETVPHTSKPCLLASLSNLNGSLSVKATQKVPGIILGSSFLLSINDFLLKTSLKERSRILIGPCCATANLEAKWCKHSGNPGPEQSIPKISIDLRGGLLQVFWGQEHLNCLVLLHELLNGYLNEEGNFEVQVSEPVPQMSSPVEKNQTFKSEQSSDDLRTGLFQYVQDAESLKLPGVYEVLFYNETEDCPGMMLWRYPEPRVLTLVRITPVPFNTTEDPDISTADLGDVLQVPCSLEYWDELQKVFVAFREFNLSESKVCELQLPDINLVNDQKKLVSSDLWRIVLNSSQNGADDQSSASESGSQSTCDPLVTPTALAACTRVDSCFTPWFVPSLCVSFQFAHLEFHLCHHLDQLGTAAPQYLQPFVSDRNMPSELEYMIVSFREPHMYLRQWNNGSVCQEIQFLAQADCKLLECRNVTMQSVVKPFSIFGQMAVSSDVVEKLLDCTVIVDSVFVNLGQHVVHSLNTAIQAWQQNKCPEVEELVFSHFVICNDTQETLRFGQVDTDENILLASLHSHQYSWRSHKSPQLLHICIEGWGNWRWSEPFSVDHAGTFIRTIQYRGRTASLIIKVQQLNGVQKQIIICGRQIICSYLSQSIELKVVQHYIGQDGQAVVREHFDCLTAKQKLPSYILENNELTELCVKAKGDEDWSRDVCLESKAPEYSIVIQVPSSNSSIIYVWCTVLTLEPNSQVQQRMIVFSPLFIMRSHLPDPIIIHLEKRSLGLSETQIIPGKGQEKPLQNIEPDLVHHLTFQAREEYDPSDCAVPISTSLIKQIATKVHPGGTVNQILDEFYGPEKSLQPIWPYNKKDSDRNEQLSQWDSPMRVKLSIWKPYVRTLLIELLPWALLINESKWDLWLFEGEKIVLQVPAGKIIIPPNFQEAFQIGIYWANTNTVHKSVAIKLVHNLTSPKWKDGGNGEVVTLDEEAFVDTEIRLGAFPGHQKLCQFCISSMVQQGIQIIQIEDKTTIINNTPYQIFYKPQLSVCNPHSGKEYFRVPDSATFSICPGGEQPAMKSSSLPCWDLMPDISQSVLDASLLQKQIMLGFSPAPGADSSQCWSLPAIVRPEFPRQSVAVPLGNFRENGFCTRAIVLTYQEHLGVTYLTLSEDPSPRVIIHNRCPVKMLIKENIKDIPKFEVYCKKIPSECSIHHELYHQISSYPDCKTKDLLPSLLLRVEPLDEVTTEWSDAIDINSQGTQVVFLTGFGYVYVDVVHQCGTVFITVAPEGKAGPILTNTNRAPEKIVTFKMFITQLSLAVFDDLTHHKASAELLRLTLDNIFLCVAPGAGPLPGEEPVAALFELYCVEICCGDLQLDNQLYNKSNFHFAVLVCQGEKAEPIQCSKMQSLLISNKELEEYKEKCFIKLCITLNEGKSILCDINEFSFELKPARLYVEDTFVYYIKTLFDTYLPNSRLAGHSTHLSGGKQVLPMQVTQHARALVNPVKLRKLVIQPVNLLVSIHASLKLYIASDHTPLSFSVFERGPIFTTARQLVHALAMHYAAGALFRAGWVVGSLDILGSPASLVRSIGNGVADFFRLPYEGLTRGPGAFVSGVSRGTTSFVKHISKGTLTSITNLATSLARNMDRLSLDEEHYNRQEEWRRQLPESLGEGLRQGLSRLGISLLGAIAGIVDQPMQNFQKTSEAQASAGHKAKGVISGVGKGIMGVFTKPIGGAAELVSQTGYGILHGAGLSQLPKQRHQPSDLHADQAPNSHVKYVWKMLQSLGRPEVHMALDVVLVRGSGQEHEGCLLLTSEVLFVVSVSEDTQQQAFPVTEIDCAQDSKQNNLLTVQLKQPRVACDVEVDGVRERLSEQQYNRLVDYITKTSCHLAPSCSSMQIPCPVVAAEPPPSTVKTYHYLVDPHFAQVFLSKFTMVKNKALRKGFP
Chain of UniProt Q9NP79 (Q9NP79 whole entry, looked up): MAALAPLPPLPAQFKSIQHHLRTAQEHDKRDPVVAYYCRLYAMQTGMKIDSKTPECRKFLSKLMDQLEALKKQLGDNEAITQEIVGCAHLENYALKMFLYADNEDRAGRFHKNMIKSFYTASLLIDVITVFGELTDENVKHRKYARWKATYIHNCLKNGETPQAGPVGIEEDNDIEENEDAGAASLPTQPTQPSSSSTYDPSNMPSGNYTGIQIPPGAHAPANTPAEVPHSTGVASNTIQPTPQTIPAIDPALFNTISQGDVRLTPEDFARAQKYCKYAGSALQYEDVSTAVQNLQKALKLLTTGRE
Chain of UniProt Q9NQH7 (Q9NQH7 whole entry, looked up): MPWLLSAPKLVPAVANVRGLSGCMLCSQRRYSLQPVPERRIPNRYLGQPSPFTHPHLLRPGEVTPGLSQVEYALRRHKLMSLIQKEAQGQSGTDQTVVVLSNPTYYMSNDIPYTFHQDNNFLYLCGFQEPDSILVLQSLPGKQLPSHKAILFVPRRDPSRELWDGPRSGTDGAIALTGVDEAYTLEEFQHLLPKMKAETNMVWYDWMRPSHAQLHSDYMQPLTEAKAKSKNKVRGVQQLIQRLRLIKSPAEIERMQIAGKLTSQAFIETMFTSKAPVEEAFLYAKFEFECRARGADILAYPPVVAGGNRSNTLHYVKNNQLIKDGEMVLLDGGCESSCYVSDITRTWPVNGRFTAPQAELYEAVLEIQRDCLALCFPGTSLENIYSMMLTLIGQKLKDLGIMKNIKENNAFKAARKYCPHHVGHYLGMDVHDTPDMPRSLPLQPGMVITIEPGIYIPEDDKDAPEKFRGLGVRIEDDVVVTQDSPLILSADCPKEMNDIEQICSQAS
Chain of UniProt O00258 (O00258 whole entry, looked up): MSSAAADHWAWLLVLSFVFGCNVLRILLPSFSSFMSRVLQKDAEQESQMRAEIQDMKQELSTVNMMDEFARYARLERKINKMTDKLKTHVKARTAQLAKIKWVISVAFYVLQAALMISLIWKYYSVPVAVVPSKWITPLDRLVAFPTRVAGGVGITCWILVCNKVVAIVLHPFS
Chain of UniProt Q8N4H5 (Q8N4H5 whole entry, looked up): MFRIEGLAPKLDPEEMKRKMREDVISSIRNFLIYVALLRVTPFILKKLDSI

Consider VTA1 (UniProt Q9NP79), for which the log2 fold change with erlotinib was -0.05; in assay [1] it was 0.124; in assay [2] it was 0.07; in assay [3], 0.018; in assay [4], -0.007; in assay [5] it was 0.025. Also, the log2 fold change was -0.02 in [6], 0.029 in assay [7], 0.01 in [8] and -0.024 in assay [9].

On to TMEM268 isoform 3 (UniProt Q5VZI3), for which the log2 fold change with erlotinib was -0.161; in assay [1] it was 0.061; in assay [2], -0.166; in assay [3] it was 0.054; in assay [4], 0.024; in assay [5], -0.138. Moreover, the log2 fold change in assay [6] was 0.118; in assay [7], -0.21; in [8] it was 0.13; in assay [9] it was 0.045.

On to XRCC5 (UniProt P13010), for which the log2 fold change in the assay with erlotinib was 0.103; in [1] it was 0.178; in assay [2], -0.012; in assay [3] it was -0.038; in [4], 0.079; in assay [5], 0.037. In addition, the log2 fold change is 0.11 in assay [6], -0.039 in assay [7], -0.059 in assay [8] and -0.139 in [9].

As for XPNPEP3 (UniProt Q9NQH7), the log2 fold change is 0.019 with erlotinib; -0.275 (active) in [1]; 0.017 in assay [2]; 0.06 in assay [3]; 0.067 in assay [4]; 0.026 in assay [5]. Further, the log2 fold change in [6] is -0.005; in assay [7], 0; in assay [8], 0.005; in assay [9], 0.083.

USP25 isoform 3 (UniProt Q9UHP3): the log2 fold change with erlotinib is 0.007; in assay [1], 0.086; in [2], 0.02; in assay [3], 0.002; in assay [4], 0.028; in assay [5], 0.005. Also, the log2 fold change in assay [6] was -0.024; in [7] it was 0.011; in assay [8] it was -0.038; in [9], 0.043.

On to VPS13B (UniProt Q7Z7G8), for which the log2 fold change with erlotinib is 0.032; in assay [1] it was 0.024; in assay [2], 0.028; in assay [3] it was 0.009; in [4] it was 0.048; in assay [5], -0.025. Further, the log2 fold change in assay [6] was 0.032; in assay [7] it was -0.017; in assay [8], -0.052; in assay [9], 0.058.

As for WDR7 (UniProt Q9Y4E6), the log2 fold change with erlotinib is 0.06; in assay [1] it was 0.074; in [2] it was 0.065; in assay [3] it was -0.049; in [4], 0.092; in [5] it was -0.001. Moreover, the log2 fold change is 0.099 in assay [6], 0.028 in assay [7], -0.009 in assay [8] and -0.02 in assay [9].

Regarding TMEM128 (UniProt Q5BJH2), the log2 fold change with erlotinib is -0.048; in assay [1], 0; in assay [2], 0.06; in [3] it was 0.034; in assay [4] it was -0.437; in [5] it was 0.067. Further, the log2 fold change in assay [6] was -0.081; in assay [7], -0.238; in [8], -0.182; in [9] it was 0.084.

As for TRMT10C (UniProt Q7L0Y3), the log2 fold change with erlotinib was -0.015; in assay [1], 0.066; in assay [2], 0.09; in assay [3], 0.062; in assay [4] it was 0.009; in assay [5], -0.007. Besides, the log2 fold change in assay [6] is 0.036; in assay [7] it was 0.036; in [8] it was -0.008; in [9] it was 0.009.

For TXNL1 (UniProt O43396), the log2 fold change was -0.012 with erlotinib; 0.096 in assay [1]; 0.009 in [2]; -0.031 in assay [3]; -0.011 in assay [4]; -0.018 in [5]. For the same target, the log2 fold change in [6] was 0.014; in [7], 0.016; in [8], -0.001; in [9] it was -0.077.

As for VWA8 (UniProt A3KMH1), the log2 fold change is 0.077 with erlotinib; 0.037 in [1]; 0.017 in assay [2]; -0.036 in [3]; 0.108 in assay [4]; 0.008 in assay [5]. Besides, the log2 fold change in assay [6] is 0.017; in assay [7] it was 0.069; in [8], -0.009; in assay [9] it was 0.042.

For the target USP48 isoform 8 (UniProt Q86UV5), the log2 fold change in the assay with erlotinib is 0.114; in assay [1] it was 0.186; in [2], 0.14; in [3], -0.033; in assay [4], 0.028; in [5], -0.013. In addition, the log2 fold change was 0.049 in assay [6], -0.049 in assay [7], -0.103 in [8] and -0.029 in assay [9].

Take TOMM5 isoform 2 (UniProt Q8N4H5): the log2 fold change in the assay with erlotinib was -0.115; in assay [1], 0.063; in assay [2], 0.378 (active); in [3], 0.134; in [4], 0; in [5], 0.052. For the same target, the log2 fold change in assay [6] was -0.123; in assay [7], -0.003; in [8], -0.038; in assay [9], -0.047.

With WRB (UniProt O00258), the log2 fold change in the assay with erlotinib was -0.02; in assay [1], 0.012; in assay [2], 0.032; in assay [3], 0.019; in [4], -0.003; in [5] it was 0.069. For the same target, the log2 fold change in assay [6] is 0.019; in assay [7], -0.042; in assay [8], 0.027; in [9], -0.011.

For VPS16 (UniProt Q9H269), the log2 fold change with erlotinib is 0.104; in [1] it was 0.128; in assay [2], -0.004; in [3], -0.034; in assay [4], 0.093; in assay [5], 0.087. The log2 fold change was -0.031 in assay [6], -0.018 in assay [7], -0.007 in assay [8] and -0.128 in [9].
